# Assay results reported in PubChem BioAssay.
# Inconclusive results are not listed. For some of these results: Potency and affinity values are given separately. The list shows a part of the results. Activity calls are given as the source filed them.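 How the source made its calls, unless noted: active means GFP response above 150% of the DMSO level; inconclusive means fewer than 70 events counted for a yeast strain; inactive means the rest.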
# How the values were obtained:
# [1] = target: Cell division control protein 42 homolog (Homo sapiens) (UniProt P60953); experiment: inhibition of fluorescent GTP binding to constitutively active Cdc42 – biochemical, multiplex bead flow cytometry, Bodipy-FL-GTP, dose response (AID 1333;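 active means fitted half-maximal concentration within the tested dose range, moderate curve steepness, a statistically real signal drop, and little compound fluorescence or tag-binding interference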)
# [2] = target: Cell division control protein 42 homolog (Homo sapiens) (UniProt P60953); experiment: inhibition of fluorescent GTP binding to wildtype Cdc42 – biochemical, multiplex bead flow cytometry, Bodipy-FL-GTP, dose response (AID 1334;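 active means fitted half-maximal concentration within the tested range, moderate curve steepness, significant signal drop, and little compound fluorescence or bead-linkage interference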); conditions: bead-based flow cytometry, Bodipy-FL-GTP binding to GST-Cdc42; at 100 µM (top of the series) unless noted
# [3] = target: GTPase HRas (Homo sapiens) (UniProt P01112); experiment: Ras wt fluorescent GTP loading blockade – biochemical, wildtype, multiplex bead flow cytometry, dose response (AID 1335;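 active means fitted half-maximal concentration within 10 nM to 100 µM, steepness 0.5 to 2, significant signal drop, low assay interference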); conditions: bead-based flow cytometry, Bodipy-GTP binding to GST-Ras; at 100 µM (top of the series) unless noted
# [4] = test system: Ras-related protein Rab-7a (dog), GTP binding; experiment: blockers of fluorescent GTP binding to Rab7 – biochemical, wildtype, multiplex bead flow cytometry, dose response (AID 1336; call rule not given here)
# [5] = target: Ras-related C3 botulinum toxin substrate 1 (Homo sapiens) (UniProt P63000); experiment: inhibition of wildtype Rac1 nucleotide loading – biochemical, multiplex bead flow cytometry, dose response (AID 1340;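 active means dose curve with midpoint inside tested range, moderate steepness, plateau gap beyond fit error, low compound glow and bead-link interference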); conditions: GST-Rac1 beads, Bodipy-FL-GTP binding; at 100 µM (top of the series) unless noted
# [6] = target: GTPase HRas (Homo sapiens) (UniProt P01112); experiment: blockade of GTP loading onto mutant Ras – biochemical, activated mutant, multiplex bead flow cytometry, dose response (AID 1341;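 active means dose-response curve with midpoint inside the tested range, moderate steepness, significant amplitude and little compound fluorescence or bead-attachment interference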;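 further: GST-tagged constitutively activated Ras mutant immobilized on beads and multiplexed with other GTPases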)
# [7] = hit retest on RPL19A-GFP reporter strain – cell-based, S. cerevisiae, flow cytometry, cherry picks, mother/daughter gates, confirmation (AID 2270;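 active means GFP response below 50% of the DMSO control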); conditions: 3 h, at 10 µM, stronger effect = lower value, 100 = same GFP as DMSO wells
# [8] = yeast TOR pathway reporter LAP4-GFP change – cell-based, cherry picks, flow cytometry, mother/daughter gates, confirmation (AID 2271;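 active means GFP response above 150% of the DMSO control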;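 further: ratio of sample to DMSO plate mean so 100% equals DMSO level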); conditions: S. cerevisiae LAP4-GFP strain, 3 h, at 10 µM, stronger effect = higher value, 100 means same as DMSO control
# [9] = TOR pathway reporter MEP2-GFP, retest of hits – S. cerevisiae, flow cytometry GFP, cherry picks, confirmation (AID 2272;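 active means GFP response above 150% of the DMSO control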;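 further: ratio of well signal to plate DMSO mean so 100% equals DMSO level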); conditions: S. cerevisiae MEP2-GFP strain, 3 h, at 10 µM, stronger effect = higher value
# [10] = yeast AGP1-GFP fluorescence change, single-dose – cell-based, flow cytometry, S. cerevisiae, cherry picks, confirmation (AID 2273);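 further: median GFP channel fluorescence over the whole cell population gate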; conditions: S. cerevisiae AGP1-GFP strain, 3 h, at 10 µM
# [11] = TOR pathway CIT2 reporter hit retest – S. cerevisiae, GFP fusion, cherry picks, mother/daughter gates, confirmation (AID 2274); conditions: S. cerevisiae CIT2-GFP strain, flow cytometry, 3 h, at 10 µM, stronger effect = higher value
# [12] = rapamycin-like changes in RPL19A-GFP expression – cell-based, S. cerevisiae, multiplex flow cytometry, primary screen (AID 1862; in the data active means percent of DMSO control GFP below about 86%;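 further: lower values mimic rapamycin by blocking the RPL19A rise seen in DMSO cells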); conditions: S. cerevisiae RPL19A-GFP strain, flow cytometry fluorescence, 3 h; at 10 µM; stronger effect = lower value
# [13] = TOR pathway GLN3 branch reporter MEP2-GFP changes – S. cerevisiae, multiplex flow cytometry, primary screen (AID 1867;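 active means GFP response, as percent of the DMSO control, above the screen-wide mean plus 3 SD, about 139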;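 further: median GFP channel fluorescence of barcode-gated MEP2-GFP cells measured by flow cytometry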); conditions: S. cerevisiae MEP2-GFP strain, 3 h, at 10 µM, stronger effect = higher value, 100% means same as DMSO wells
# [14] = TOR pathway RTG branch CIT2 reporter changes – S. cerevisiae, GFP fusion, multiplex flow cytometry, primary screen (AID 1870;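 active means percent response above a set limit, the screen-wide mean plus 3 SD, cut at about 130% in these data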;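 further: barcoded CIT2-GFP strain pooled with four other GFP strains with rapamycin as positive control; median GFP fluorescence per well over plate mean of DMSO wells so 100% = DMSO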); conditions: S. cerevisiae CIT2-GFP expression, 3 h, at 10 µM, stronger effect = higher value
# [15] = TOR pathway LAP4-GFP level changes – S. cerevisiae, multiplex flow cytometry, primary screen (AID 1873;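 active means GFP signal, as percent of the solvent control, above the screen mean plus 3 SD, about 149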); conditions: S. cerevisiae LAP4-GFP expression, 3 h, at 10 µM, stronger effect = higher value
# [16] = yeast AGP1-GFP level changes, GLN3 branch – cell-based, multiplex flow cytometry, S. cerevisiae, primary screen (AID 1887;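 active means GFP signal above the screen-wide mean plus 3 SD, that is over about 124.5% of the solvent control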;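 further: AGP1-GFP fusion strain of S. cerevisiae within a five-strain barcoded multiplex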); conditions: 3 h, at 10 µM, stronger effect = higher value
# [17] = reduced mouse 2C T cell binding to pMHC/ICAM-1 vesicles – MLPCN validation set, flow cytometry, LFA-1/ICAM-1 modulator project, pilot screen (AID 2523;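 active means response below a set limit, under 55% cells CD8-positive and vesicle-bound, and CD8 cells' 90th-percentile brightness under 279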;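 on vesicle binding response: mean PE anti-B7-1 fluorescence of CD8+ cells relative to row control; 100% = QL9-loaded vesicles with DMSO vehicle in the same plate row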); conditions: 2C mouse CD8+ T cells, at 7 µM, stronger effect = lower value; double positive events: measured here: CD8+/vesicle+ event percentage
# [18] = target: Integrin beta-1 (Homo sapiens) + Integrin alpha-4 (Homo sapiens) (UniProt P13612+P05556); experiment: alpha4beta1 integrin LIBS antibody binding reduction – U937 cells, HUTS-21 mAb, flow cytometry, validation set, VLA-4 allosteric modulator project, pilot screen (AID 2674;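 active means inhibition above 50%, about 3 SD of the validation set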;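 further: antibody binding induced by the VLA-4 ligand LDV present at three times its Kd; 0% = LDV ligand with antibody and no compound and 100% = antibody without LDV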); conditions: HUTS-21 LIBS mAb binding, at 6.7 µM, stronger effect = higher value, binding induced by LDV ligand
# [19] = calorie-restriction mimetic ROS inhibitors, yeast – validation compound set, pilot screen (AID 2706;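 active means superoxide response below 65% of plate, a cut near 3 SD across the whole screen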;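 further: yeast exposed to compound for one week at 30 degrees C before staining; 100% = mean of all compound wells on the same plate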); conditions: S. cerevisiae aging, superoxide DHE fluorescence; at 10 µM; stronger effect = lower value
# [20] = target: Beta-adrenergic receptor kinase 1 (Homo sapiens) (UniProt P25098); experiment: GRK2 binders displacing RNA aptamer, biochemical, validation, human GRK2, bead flow cytometry (AID 488806;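 active means aptamer binding inhibition above 30%, about 3 SD of noise from non-fluorescent compounds; inactive means inhibition at or below 30%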); conditions: bead-bound GRK2, FAM-aptamer displacement, at 10 µM, stronger effect = higher value
# [21] = target: Beta-2 adrenergic receptor (Homo sapiens) (UniProt P07550); experiment: agonist-induced loss of surface beta2AR – cell-based, FAP fluorogen, flow cytometry, validation set, pilot screen (AID 504459;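 active means percent response above 42, roughly 3 SD of non-fluorescent test compounds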;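 further: agonist-driven loss of surface beta2AR via internalization measured by FAP dye flow cytometry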); conditions: Am2.2-beta2AR cells, at 10 µM, stronger effect = higher value
# [22] = target: AP-2 complex subunit beta (Homo sapiens) (UniProt P63010); experiment: beta-arrestin/AP2 interaction blockers – biochemical, validation set, GST-AP2 beads, flow cytometry, pilot screen (AID 504541;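 active means inhibition above 54%, about 3 SD of non-fluorescent compounds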;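 further: AP2 carries R879A mutation and is captured from E. coli lysate; bead-bound FITC arrestin peptide fluorescence measuring arrestin peptide binding to AP2; 0% = DMSO wells and 100% = excess unlabeled arrestin peptide control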); conditions: FITC arrestin peptide, at 10 µM, stronger effect = higher value, AP2 beta2 appendage fragment, R879A mutant
# [23] = cytosolic pH regulators acting via V-ATPase – S. cerevisiae, pHLuorin, HTS validation (AID 504600; in the data active means response above about 15%;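 further: plate controls were DMSO for no effect and reference compound for full effect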); conditions: V-ATPase proton transport, at 10 µM, stronger effect = higher value
# [24] = test system: anti-desmoglein-3 scFv antibody binding to human DSG3; experiment: blockers of pathogenic pemphigus antibody–desmoglein-3 binding – biochemical, validation compound set, bead-based, flow cytometry, pilot screen (AID 588368;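 active means binding below the plate cutoff, the plate median minus 3 SD, with a reading above zero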;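 further: signal is the median channel fluorescence of bead-bound GFP antibody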); conditions: Protein G beads, DSG3-Fc, scFv-GFP binding, at 10 µM, stronger effect = lower value
# [25] = Nile Red efflux blockade in pump-expressing yeast – validation compound set, multiplex, phenotypic, pilot screen (AID 588506;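 active means efflux inhibition above 0.42, the validation set average plus 4 SD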;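 further: Nile Red retained in cells so higher fluorescence means more efflux inhibition; 0 = negative control wells and 1 = enniatin B 25 µM full block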); conditions: S. cerevisiae pump-expressing triplex, Nile Red efflux flow cytometry; at 10 µM; stronger effect = higher value; the pumps come from Candida albicans
# [26] = target: ATP-binding cassette sub-family B member 6 (Homo sapiens) (UniProt Q9NP58); experiment: blockers of ABCB6-driven porphyrin uptake – K562-ABCB6 cells, flow cytometry, validation set, pilot screen (AID 588550;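 active means inhibition above the screen-wide mean plus 3 SD, about 51%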;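 further: 0% = DMSO wells and 100% = benzethonium chloride 70 µM positive control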); conditions: K562-ABCB6 porphyrin accumulation, 1 h, at 10 µM, stronger effect = higher value
# [27] = AML differentiation inducers, ER-HoxA9 marrow cells – cell-based, GFP/MAC1 double positive, flow cytometry, validation set, primary screen (AID 588685;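 active means differentiation response of at least 50%, scaled between solvent and reference control, from cells with both markers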;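 further: compound exposure lasts four days before antibody staining and flow analysis; 0% = DMSO wells and 100% = 5 µM fulvestrant positive control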); conditions: stronger effect = higher value, normalized: vehicle 0, fulvestrant 100
# [28] = green-channel fluorescence artefact in S. cerevisiae – s288c strain, artefact control for yeast TOR pathway GFP screen, dose response (AID 2757;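 active means fluorescence span over the dose series, or activity score, above about 33, limit read from the data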;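 further: thousands of bead-calibrated equivalent soluble fluorophore molecules from median cell fluorescence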); conditions: 520 nm autofluorescence, flow cytometry, 3 h, at 33 µM, stronger effect = higher value, zero means same as solvent-only cells
# [29] = measured here: daughter cell gate
# [30] = measured here: mother cell gate
# [31] = measured here: daughter cell gate response
# [32] = measured here: mother cell gate response
# Cell division control protein 42 homolog (Homo sapiens), sequence (P60953 whole entry, looked up): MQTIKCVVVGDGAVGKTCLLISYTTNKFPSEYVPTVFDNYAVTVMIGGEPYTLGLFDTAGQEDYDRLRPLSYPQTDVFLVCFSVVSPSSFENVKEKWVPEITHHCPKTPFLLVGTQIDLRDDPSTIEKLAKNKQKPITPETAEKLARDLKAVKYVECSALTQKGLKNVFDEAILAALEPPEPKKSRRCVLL
# GTPase HRas (Homo sapiens), sequence (P01112 whole entry, looked up): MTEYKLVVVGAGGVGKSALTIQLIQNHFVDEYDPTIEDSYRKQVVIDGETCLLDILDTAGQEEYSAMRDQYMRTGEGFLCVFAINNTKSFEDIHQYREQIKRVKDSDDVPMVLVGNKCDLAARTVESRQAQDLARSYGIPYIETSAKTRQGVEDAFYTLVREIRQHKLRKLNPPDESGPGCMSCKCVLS
# Beta-adrenergic receptor kinase 1 (Homo sapiens), sequence (P25098 whole entry, looked up): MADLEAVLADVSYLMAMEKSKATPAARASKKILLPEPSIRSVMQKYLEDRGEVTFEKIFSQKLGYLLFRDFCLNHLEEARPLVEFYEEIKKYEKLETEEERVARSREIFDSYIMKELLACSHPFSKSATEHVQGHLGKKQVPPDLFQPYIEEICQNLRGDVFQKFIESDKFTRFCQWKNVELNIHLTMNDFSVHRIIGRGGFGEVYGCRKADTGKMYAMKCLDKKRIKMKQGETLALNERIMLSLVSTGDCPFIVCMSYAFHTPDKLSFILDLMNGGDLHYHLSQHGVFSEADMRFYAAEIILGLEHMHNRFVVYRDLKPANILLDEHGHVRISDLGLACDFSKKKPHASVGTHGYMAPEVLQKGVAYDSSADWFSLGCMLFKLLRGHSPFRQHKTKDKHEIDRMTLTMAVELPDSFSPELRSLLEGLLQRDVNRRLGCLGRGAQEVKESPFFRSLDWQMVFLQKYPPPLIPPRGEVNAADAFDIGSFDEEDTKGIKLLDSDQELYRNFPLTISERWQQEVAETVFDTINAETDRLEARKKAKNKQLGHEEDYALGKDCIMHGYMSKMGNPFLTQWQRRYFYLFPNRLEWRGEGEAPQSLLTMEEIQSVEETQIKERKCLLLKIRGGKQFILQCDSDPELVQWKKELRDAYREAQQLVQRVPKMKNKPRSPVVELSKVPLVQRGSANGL
# Integrin beta-1 (Homo sapiens) + Integrin alpha-4 (Homo sapiens), sequence (P05556 whole entry, looked up): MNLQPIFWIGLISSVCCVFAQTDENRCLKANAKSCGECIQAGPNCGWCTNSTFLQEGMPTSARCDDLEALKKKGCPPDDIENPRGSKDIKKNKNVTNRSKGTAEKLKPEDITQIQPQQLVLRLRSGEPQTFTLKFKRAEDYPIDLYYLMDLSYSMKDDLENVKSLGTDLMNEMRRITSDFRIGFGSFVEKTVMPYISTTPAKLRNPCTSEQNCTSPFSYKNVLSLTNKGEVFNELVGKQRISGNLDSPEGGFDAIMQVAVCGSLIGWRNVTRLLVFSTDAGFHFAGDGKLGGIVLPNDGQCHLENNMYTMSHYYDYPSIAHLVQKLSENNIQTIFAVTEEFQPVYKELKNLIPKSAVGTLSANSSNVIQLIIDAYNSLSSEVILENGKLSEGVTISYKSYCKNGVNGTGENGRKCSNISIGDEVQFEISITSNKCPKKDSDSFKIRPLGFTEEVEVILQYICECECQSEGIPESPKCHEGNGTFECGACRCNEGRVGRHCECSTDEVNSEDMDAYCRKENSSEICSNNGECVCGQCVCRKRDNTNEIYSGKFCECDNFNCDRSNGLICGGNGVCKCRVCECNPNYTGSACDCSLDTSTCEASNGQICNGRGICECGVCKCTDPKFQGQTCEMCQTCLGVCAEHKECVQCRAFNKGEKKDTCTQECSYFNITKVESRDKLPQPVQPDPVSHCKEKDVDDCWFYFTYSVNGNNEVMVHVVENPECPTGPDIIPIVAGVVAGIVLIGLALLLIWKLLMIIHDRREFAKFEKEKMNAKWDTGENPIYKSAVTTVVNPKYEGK
# Integrin beta-1 (Homo sapiens) + Integrin alpha-4 (Homo sapiens), sequence (P13612 whole entry, looked up): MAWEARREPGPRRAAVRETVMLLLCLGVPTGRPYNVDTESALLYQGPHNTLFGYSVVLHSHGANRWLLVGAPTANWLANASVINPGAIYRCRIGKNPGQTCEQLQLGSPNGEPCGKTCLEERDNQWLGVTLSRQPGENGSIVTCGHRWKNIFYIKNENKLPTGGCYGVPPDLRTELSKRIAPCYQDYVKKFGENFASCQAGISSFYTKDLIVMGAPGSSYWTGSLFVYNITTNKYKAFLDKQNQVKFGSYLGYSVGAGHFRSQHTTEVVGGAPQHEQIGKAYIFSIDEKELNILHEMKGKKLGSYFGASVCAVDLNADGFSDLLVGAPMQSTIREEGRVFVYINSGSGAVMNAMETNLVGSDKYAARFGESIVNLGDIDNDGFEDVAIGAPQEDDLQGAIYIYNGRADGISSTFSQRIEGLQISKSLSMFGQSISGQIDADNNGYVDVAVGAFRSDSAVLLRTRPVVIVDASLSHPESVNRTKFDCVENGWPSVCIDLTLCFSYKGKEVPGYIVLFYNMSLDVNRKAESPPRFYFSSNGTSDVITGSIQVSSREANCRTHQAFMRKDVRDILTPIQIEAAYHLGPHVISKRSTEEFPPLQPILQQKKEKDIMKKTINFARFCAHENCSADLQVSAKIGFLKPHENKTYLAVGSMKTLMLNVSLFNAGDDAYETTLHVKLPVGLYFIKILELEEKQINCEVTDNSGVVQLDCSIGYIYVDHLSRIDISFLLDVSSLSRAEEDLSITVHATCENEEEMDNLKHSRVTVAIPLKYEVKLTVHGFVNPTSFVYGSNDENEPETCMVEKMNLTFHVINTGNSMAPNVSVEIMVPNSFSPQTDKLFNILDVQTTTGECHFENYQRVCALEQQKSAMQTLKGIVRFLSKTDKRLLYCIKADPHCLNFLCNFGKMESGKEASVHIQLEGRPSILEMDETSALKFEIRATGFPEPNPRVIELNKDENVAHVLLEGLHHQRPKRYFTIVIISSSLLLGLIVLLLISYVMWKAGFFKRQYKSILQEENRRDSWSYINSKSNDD
# ATP-binding cassette sub-family B member 6 (Homo sapiens), sequence (Q9NP58 whole entry, looked up): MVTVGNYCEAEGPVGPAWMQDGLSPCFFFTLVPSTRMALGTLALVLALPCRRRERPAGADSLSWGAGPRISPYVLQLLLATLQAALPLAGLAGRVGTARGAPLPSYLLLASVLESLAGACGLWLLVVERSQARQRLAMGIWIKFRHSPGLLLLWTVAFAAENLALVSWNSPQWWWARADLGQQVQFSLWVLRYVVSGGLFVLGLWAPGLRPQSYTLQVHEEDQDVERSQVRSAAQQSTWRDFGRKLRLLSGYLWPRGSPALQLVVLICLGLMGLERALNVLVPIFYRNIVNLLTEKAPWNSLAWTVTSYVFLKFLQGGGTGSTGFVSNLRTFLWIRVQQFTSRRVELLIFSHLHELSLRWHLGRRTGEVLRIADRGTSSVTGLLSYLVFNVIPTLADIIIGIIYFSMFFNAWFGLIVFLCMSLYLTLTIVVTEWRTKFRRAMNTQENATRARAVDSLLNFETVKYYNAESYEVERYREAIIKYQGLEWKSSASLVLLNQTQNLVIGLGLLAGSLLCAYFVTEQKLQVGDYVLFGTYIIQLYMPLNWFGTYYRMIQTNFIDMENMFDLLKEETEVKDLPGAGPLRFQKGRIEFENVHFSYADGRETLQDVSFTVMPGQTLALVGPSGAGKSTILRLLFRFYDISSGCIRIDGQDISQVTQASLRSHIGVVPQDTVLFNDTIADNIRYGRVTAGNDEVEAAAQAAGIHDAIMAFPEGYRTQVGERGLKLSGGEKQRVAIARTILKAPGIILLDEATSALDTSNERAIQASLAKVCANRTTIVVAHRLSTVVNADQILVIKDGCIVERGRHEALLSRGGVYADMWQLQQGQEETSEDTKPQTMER
# Beta-2 adrenergic receptor (Homo sapiens), sequence (P07550 whole entry, looked up): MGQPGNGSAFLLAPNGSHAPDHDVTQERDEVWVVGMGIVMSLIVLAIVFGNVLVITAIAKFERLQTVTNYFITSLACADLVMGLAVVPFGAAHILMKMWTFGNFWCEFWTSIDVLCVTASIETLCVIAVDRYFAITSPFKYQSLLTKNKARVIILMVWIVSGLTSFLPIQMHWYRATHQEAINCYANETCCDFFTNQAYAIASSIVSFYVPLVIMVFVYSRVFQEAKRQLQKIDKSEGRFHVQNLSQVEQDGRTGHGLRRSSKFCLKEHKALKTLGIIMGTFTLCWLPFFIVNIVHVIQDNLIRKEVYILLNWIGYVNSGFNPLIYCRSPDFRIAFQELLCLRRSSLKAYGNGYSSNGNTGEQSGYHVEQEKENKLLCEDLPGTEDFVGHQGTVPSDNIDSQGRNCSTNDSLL
smiles,measurement,setting,value
N#C/C(=C\c1ccc(-c2ccc(C(=O)O)cc2)o1)c1nc2ccccc2[nH]1,outcome,[1],inactive
same,"fluorescence, percent of control (lower = inhibition)",[2],168%
same,"GTP binding, percent of control",[3],221%
same,outcome,[4],inactive
same,"GTP binding signal, raw median fluorescence (lower = inhibition) (MCF (arbitrary fluorescence units))",[5],144
same,outcome,[6],inactive
CN(C)c1ccc(/C=C/C(=O)c2cccc(Br)c2)cc1,outcome,[1],inactive
same,"fluorescence, percent of control (lower = inhibition)",[2],120%
same,"GTP binding, percent of control",[3],213%
same,outcome,[4],inactive
same,"GTP binding signal, raw median fluorescence (lower = inhibition) (MCF (arbitrary fluorescence units))",[5],225
same,outcome,[6],inactive
same,GFP response vs DMSO,[7],104% (inactive)
same,GFP response vs DMSO,[7]; [29],105%
same,GFP response vs DMSO,[7]; [30],104%
same,GFP response relative to DMSO,[8],99.5% (inactive)
same,GFP response relative to DMSO,[8]; [31],97.5%
same,GFP response relative to DMSO,[8]; [32],102%
same,GFP response vs DMSO,[9],112% (inactive)
same,"GFP response, % of DMSO",[10],94% (inactive)
same,"GFP response, % of DMSO",[11],98.8% (inactive)
same,"GFP response, % of DMSO",[11]; [29],97.4%
same,"GFP response, % of DMSO",[11]; [30],98.1%
Cc1cc(C)c(C(=O)Cn2cnc3cc([N+](=O)[O-])ccc3c2=O)cc1C,outcome,[1],inactive
same,"fluorescence, percent of control (lower = inhibition)",[2],34%
same,"GTP binding, percent of control",[3],74.6%
same,outcome,[4],inactive
same,"GTP binding signal, raw median fluorescence (lower = inhibition) (MCF (arbitrary fluorescence units))",[5],161
same,outcome,[6],inactive
same,GFP response vs DMSO,[7],100% (inactive)
same,GFP response vs DMSO,[7]; [29],101%
same,GFP response vs DMSO,[7]; [30],99.8%
same,GFP response relative to DMSO,[8],89.4% (inactive)
same,GFP response relative to DMSO,[8]; [31],88.2%
same,GFP response relative to DMSO,[8]; [32],91.3%
same,GFP response vs DMSO,[9],99.3% (inactive)
same,"GFP response, % of DMSO",[10],102% (inactive)
same,"GFP response, % of DMSO",[11],97.2% (inactive)
same,"GFP response, % of DMSO",[11]; [29],97.6%
same,"GFP response, % of DMSO",[11]; [30],98.2%
COCCn1c(=S)[nH]c2cc(C(=O)N3CCc4ccccc4C3)ccc2c1=O,outcome,[1],inactive
same,"fluorescence, percent of control (lower = inhibition)",[2],35.6%
same,"GTP binding, percent of control",[3],83.9%
same,outcome,[4],inactive
same,outcome,[6],inactive
O=C(O)c1ccccc1OCCOc1ccccc1,outcome,[1],inactive
same,"fluorescence, percent of control (lower = inhibition)",[2],82.8%
same,"GTP binding, percent of control",[3],81.1%
same,outcome,[4],inactive
same,"GTP binding signal, raw median fluorescence (lower = inhibition) (MCF (arbitrary fluorescence units))",[5],297
same,outcome,[6],inactive
same,percent of DMSO control GFP,[12],93.4% (inactive)
same,GFP response vs DMSO,[13],98.8% (inactive)
same,percent response of DMSO control,[14],83.1% (inactive)
same,GFP response vs DMSO,[15],129% (inactive)
same,"GFP response, % of DMSO",[16],77.1% (inactive)
same,double positive events,[17],66%
same,vesicle binding response,[17],133% (inactive)
same,inhibition,[18],2.55% (inactive)
same,superoxide response (% of plate),[19],43.5% (active)
same,aptamer binding inhibition,[20],2% (inactive)
same,response,[21],32.2% (inactive)
same,inhibition,[22],52.1% (inactive)
same,response,[23],-1.15% (inactive)
same,binding (% of control),[24],96% (inactive)
same,efflux inhibition (fraction of control),[25],0.74 (active)
same,inhibition,[26],8% (inactive)
same,differentiation response,[27],34.6% (inactive)
O=C1c2ccccc2-c2onc3ccc(Oc4ccccc4)c1c23,outcome,[1],inactive
same,"fluorescence, percent of control (lower = inhibition)",[2],27.9%
same,"GTP binding, percent of control",[3],46.3%
same,outcome,[4],inactive
same,"GTP binding signal, raw median fluorescence (lower = inhibition) (MCF (arbitrary fluorescence units))",[5],183
same,outcome,[6],inactive
same,GFP response vs DMSO,[7],86.5% (inactive)
same,GFP response vs DMSO,[7]; [29],86.6%
same,GFP response vs DMSO,[7]; [30],85.9%
same,GFP response relative to DMSO,[8],147% (inactive)
same,GFP response relative to DMSO,[8]; [31],136%
same,GFP response relative to DMSO,[8]; [32],150%
same,GFP response vs DMSO,[9],113% (inactive)
same,"GFP response, % of DMSO",[10],84.3% (inactive)
same,"GFP response, % of DMSO",[11],95.2% (inactive)
same,"GFP response, % of DMSO",[11]; [29],94.8%
same,"GFP response, % of DMSO",[11]; [30],94.4%
O=C(/C=C/c1ccc(Cl)c([N+](=O)[O-])c1)c1cccnc1,outcome,[1],inactive
same,"fluorescence, percent of control (lower = inhibition)",[2],30.5%
same,"GTP binding, percent of control",[3],73.5%
same,outcome,[4],inactive
same,"GTP binding signal, raw median fluorescence (lower = inhibition) (MCF (arbitrary fluorescence units))",[5],206
same,outcome,[6],inactive
same,GFP response vs DMSO,[7],91.5% (inactive)
same,GFP response vs DMSO,[7]; [29],89.7%
same,GFP response vs DMSO,[7]; [30],84.1%
same,GFP response relative to DMSO,[8],207% (active)
same,GFP response relative to DMSO,[8]; [31],192%
same,GFP response relative to DMSO,[8]; [32],215%
same,GFP response vs DMSO,[9],105% (inactive)
same,"GFP response, % of DMSO",[10],107% (inactive)
same,"GFP response, % of DMSO",[11],86% (inactive)
same,"GFP response, % of DMSO",[11]; [29],102%
same,"GFP response, % of DMSO",[11]; [30],72.8%
same,fluorescence change (kMESF span),[28],1.02 (inactive)
